rCAG RNA binder: binds r(CAG) RNA repeats. AID 651821. 1.3% of 370,000 active. inhibition, % at 3 µM. r(CAG) RNA repeat, TO-PRO-1 dye displacement fluorescence;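 active means inhibition above the plate cutoff, the mean of all test compounds on that plate plus 3 SD, cut at about 35% in these data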;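 further: 0% = DMSO alone and 100% = 100 µM mitoxantrone as full dye displacement; higher means more dye released from RNA so lower well fluorescence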
MsrA inhibitor: bovine MsrA inhibition | inhibition, % at 15.5 µM | purified bovine MsrA, absorbance read-out | 0.75% of 360,000 active; in the data active means inhibition above about 4.5%;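 further: 0% = vehicle wells with enzyme and 100% = reference inhibitor wells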
bovine MsrA act: bovine methionine sulfoxide reductase A activation | purified bovine MsrA, absorbance read-out | activation, % at 10.6 µM | 0.3% of 360,000 active; in the data active means activation above about 7.5%;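 further: 0% = vehicle and 100% = reference activator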
PG9 binder: small molecules binding HIV-1 gp120 antibody PG9 | inhibition, % at 6.7 µM | 0.43% of 360,000 active | TR-FRET gp120-PG9 antibody binding; in the data active means inhibition above about 8.5%
sPLA2-III inh: Blocks human group III sPLA2 activity | 0.56% of 370,000 active | inhibition, % at 12.2 µM | Q9NZ20 | QFRET BODIPY PC-A2 liposome hydrolysis, fluorescence | AID 743126;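 active means inhibition above mean plus 3 SD of compounds lying within the high and low control bounds, cut at about 19% in these data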;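 further: 0% = median of test compound wells and 100% = no enzyme DMSO wells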
Target sequence (Q9NZ20 whole entry, looked up): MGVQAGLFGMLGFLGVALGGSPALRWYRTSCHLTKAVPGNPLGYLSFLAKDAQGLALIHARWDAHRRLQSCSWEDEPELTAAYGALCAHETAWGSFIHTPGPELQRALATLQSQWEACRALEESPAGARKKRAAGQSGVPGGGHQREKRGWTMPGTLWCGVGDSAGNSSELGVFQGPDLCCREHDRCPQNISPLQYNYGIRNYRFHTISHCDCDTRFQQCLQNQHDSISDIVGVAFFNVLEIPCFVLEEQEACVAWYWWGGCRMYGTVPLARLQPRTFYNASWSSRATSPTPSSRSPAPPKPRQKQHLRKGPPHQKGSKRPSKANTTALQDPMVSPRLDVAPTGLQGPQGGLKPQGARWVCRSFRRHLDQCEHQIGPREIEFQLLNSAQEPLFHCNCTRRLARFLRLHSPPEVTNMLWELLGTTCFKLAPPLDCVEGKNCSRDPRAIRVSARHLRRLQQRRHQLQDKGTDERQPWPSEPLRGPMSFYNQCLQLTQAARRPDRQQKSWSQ
PG9 bind confirm: PG9 antibody binding, confirmed; AID 651571; shares compounds with PG9 binder; TR-FRET PG9 antibody binding, biochemical; inhibition, % at 6.7 µM; 90% of 1,500 active; in the data active means inhibition above about 9%
PGV04 Ab binding: binds control antibody PGV04 in PG9 binder counter-screen; shares compounds with PG9 binder; TR-FRET PGV04 antibody-gp120 binding, biochemical; 95% of 1,500 active; inhibition, % at 6.7 µM; AID 651604; in the data active means inhibition above about 9.5%
PG9 binder DR: PG9 antibody binding, dose response; shares compounds with PG9 binder; TR-FRET PG9 antibody-gp120 binding inhibition; IC50, µM; 95 tested, under 10 active; AID 651848; in the data active means IC50 below about 10 µM
PGV04 binding DR: counter-screen for PG9 binders: binding to control antibody PGV04 | shares compounds with PG9 binder | TR-FRET binding to control antibody PGV04 | IC50, µM | 20% of 95 active | AID 651937
PG126 binding DR: binds control antibody PG126 in PG9 counter-screen; AID 651939; IC50, µM; shares compounds with PG9 binder; TR-FRET binding to antibody PG126, counterscreen; 20% of 95 active
MsrA inh confirm: bovine MsrA inhibition, confirmed; shares compounds with MsrA inhibitor; purified bovine MsrA, absorbance read-out; inhibition, % at 15.5 µM; 41% of 2,300 active; in the data active means inhibition above about 4.5%;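 further: coupled to thioredoxin reductase with NADPH and selenocystamine and DMSO as substrate; 0% = vehicle only and 100% = full effect of reference inhibitor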
rCAG binder conf: r(CAG) RNA repeat binding, confirmation; AID 652065; TO-PRO-1 dye displacement fluorescence; inhibition, % at 3 µM; 70% of 4,300 active; shares compounds with rCAG RNA binder;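 active means inhibition above a per-plate cutoff, the mean inhibition of sample wells plus 3 SD, cut at about 35% in these data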;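 further: loss of TO-PRO-1 fluorescence as compound displaces dye from 1x1 AA loop RNA; 0% = DMSO only wells and 100% = 100 µM mitoxantrone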
DNA CAG counter: disrupts DNA CAG TO-PRO-1 complex, flagging rCAG hits; 94% of 4,300 active; shares compounds with rCAG RNA binder; inhibition, % at 3 µM; d(CAG) DNA oligo TO-PRO-1 dye displacement, fluorescence;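 active means inhibition above its plate's cutoff, the mean test-well inhibition plus 3 SD, cut at about 4.8% in these data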;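 further: 0% = DNA dye mix with DMSO and 100% = 100 µM mitoxantrone; hits displace the dye from DNA and so lower well fluorescence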
sPLA2 confirm: human GIII-sPLA2 inhibition, confirmation | shares compounds with sPLA2-III inh | recombinant hGIII-sPLA2, BODIPY PC-A2 QFRET fluorescence | inhibition, % at 12.2 µM | 34% of 2,000 active | AID 743280;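 active means mean inhibition across triplicates above the hit cutoff set in the earlier primary screen, cut at about 19% in these data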;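 further: 0% = enzyme with DMSO and 100% = DMSO wells lacking enzyme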
BODIPY interf: optically interferes with 535nm fluorescence in sPLA2 counter-screen. shares compounds with sPLA2-III inh. inhibition, % at 12.2 µM. 8.5% of 2,000 active. AID 743282. BODIPY FL product fluorescence interference, QFRET;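 active means average inhibition above the solvent-only control mean plus 3 SD, cut at about 6% in these data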;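 further: 0% = DMSO with substrate plus product and 100% = DMSO with substrate alone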
Active calls of the source: *; . = no result given. The list is not random: actives were taken first. Their share in the collection is about 3.2%. Unless noted, no stated cut-off is given here; in the data, active means IC50 below about 9 µM; inactive means the rest.

SMILES	rCAG RNA binder	MsrA inhibitor	bovine MsrA act	PG9 binder	sPLA2-III inh	MsrA inh confirm	others
Fc1cccc(-c2n[nH]c(=S)n2-c2ccccc2)c1	0	1	0	15*	25*	.	PG9 bind confirm=4;PGV04 Ab binding=9.5*;sPLA2 confirm=18;BODIPY interf=1
C=c1[nH]cc(C(C)c2c(C)n(C)c3ccccc23)/c1=C/C (centres undefined)	9	.	.	.	-1	.
CCCN1CCS(=O)(=O)N(Cc2cn(Cc3ccc(F)cc3)nn2)C(C(=O)OC)C1 (centres undefined)	-1	.	.	.	6	.
COC(=O)[C@H](CC(C)C)N(CCc1cn(Cc2ccccc2)nn1)S(=O)(=O)c1ccccc1Br	2	.	.	.	-18	.
NS(=O)(=O)c1ccc(NC(=S)NC(=O)c2ccc3c(c2)OCO3)cc1	4	1	-3	-2	7	.
C=CCc1c(C)nc(C)nc1N/N=C/c1ccccc1	-4	4.7*	-3	-1	-3	4.8*
COC(=O)c1sc(NC(=O)C2CCCCC2C(=O)O)c(C(=O)OC)c1C (centres undefined)	39*	1	-2	13*	-3	.	PG9 bind confirm=18*;PGV04 Ab binding=23*;rCAG binder conf=44*;DNA CAG counter=9.0*
Cc1c(CC(=O)N[C@@H](C)C(=O)O)c(=O)oc2cc3c(cc12)CCC(C)(C)O3	2	5.3*	-10	0	5	4
Cc1cc(N2C(=O)C(O)=C(C(=O)c3cc4ccccc4o3)C2c2cccc(Br)c2)no1 (centres undefined)	69*	0	-2	38*	-22	.	PG9 bind confirm=43*;PGV04 Ab binding=56*;rCAG binder conf=79*;DNA CAG counter=46*
O=C(O)C1CC=CCC1C(=O)N1CCN(c2nc(-c3ccccc3)c3ccccc3n2)CC1 (centres undefined)	6	-1	-4	1	18	.
CCN=C1NC(c2ccc(Cl)cc2)C(C(=O)OC)=C(C)N1Cc1cccc(C(F)(F)F)c1 (centres undefined)	6	-3	.	-1	-1	.
O=C(Nc1cccc(C(=O)O)c1)/C(=C\c1ccc2c(c1)OCO2)NC(=O)c1ccccc1	8	5.5*	-6	-1	2	3
C=CCN1C(=O)[C@@H](CC(=O)NCc2cccc3ccccc23)[C@]2(C(=O)OC)CCCCC=C12	2	.	.	.	-6	.
CN(C)/C(CN1CCN(C=O)CC1)=C1\N=C(c2ccccc2)OC1=O	-6	6.0*	-6	-1	2	5.3*
Cc1cc(N2C(=O)C(O)=C(C(=O)c3cc4ccccc4o3)C2c2ccc(OC(C)C)cc2)no1 (centres undefined)	25	1	-2	7	-12	.
CCOC(=O)c1nnn(-c2nonc2-n2cccc2)c1CCl	5	6.4*	-6	1	-3	5.3*
CCN1C(=O)[C@@H]2[C@@H]3CN(S(=O)(=O)c4ccc(C)cc4)[C@@H](c4ccccc4)[C@@H]3C(=O)C[C@@H]2C1=O	5	-1	-3	-3	-37	.
COc1cccc(/C=N/NC(=O)c2cc3c(OC)c(OC)ccc3[nH]2)c1OC	0	6.3*	-6	-3	-8	4.6*
CC[C@@H](CCCc1ccc(F)cc1)CN(Cc1ccc(OC)cc1)S(=O)(=O)c1ccc(C)cc1	7	.	.	.	5	.
CCCOc1cccc(C2C(C(=O)c3cc4ccccc4o3)=C(O)C(=O)N2c2cc(C)on2)c1 (centres undefined)	44*	0	-3	18*	-12	.	PG9 bind confirm=24*;PGV04 Ab binding=38*;rCAG binder conf=77*;DNA CAG counter=36*
O=C(Nc1cccc(C(=O)O)c1)/C(=C\C=C\c1ccccc1)NC(=O)c1ccccc1	29	8.4*	-5	-2	-8	5.5*
O=C(O)C1CC=CCC1C(=O)N1CCN(c2nc(-c3ccccc3Cl)c3cc(Br)ccc3n2)CC1 (centres undefined)	11	0	-2	13*	24*	.	PG9 bind confirm=25*;PGV04 Ab binding=41*;sPLA2 confirm=-20;BODIPY interf=-34
C=CCN1[C@H](CC(C)C)COc2cc(N3CCSCC3)ccc2S1(=O)=O	6	.	.	.	7	.
COC(=O)c1sc(NC(=S)NNC(=O)c2c(Br)c(C)nn2C)c(C(=O)OC)c1C	69*	1	-12	19*	-1	.	PG9 bind confirm=7;PGV04 Ab binding=10.0*;rCAG binder conf=90*;DNA CAG counter=70*
CCc1ccc(Nc2n[n+](-c3ccccc3)c(-c3ccc(N(CC)CC)cc3)s2)cc1	-9	0	-3	9.7*	23*	.	PG9 bind confirm=18*;PGV04 Ab binding=11*;PG9 binder DR=>67;PGV04 binding DR=>67;PG126 binding DR=>67;sPLA2 confirm=-22;BODIPY interf=-50
SMILES	rCAG RNA binder	MsrA inhibitor	bovine MsrA act	PG9 binder	sPLA2-III inh	MsrA inh confirm	others
c1ccc(-c2c[nH]c3cccc(-c4cc5ccccc5o4)c23)cc1	9	.	.	.	-21	.
CCCCNc1nc2c(S(=O)(=O)c3ccccc3)nnn2c2ccccc12	2	0	-1	29*	20*	.	PG9 bind confirm=58*;PGV04 Ab binding=75*;sPLA2 confirm=4;BODIPY interf=-6
Cn1c(/C=C/c2ccccc2)nc2ccccc2c1=O	-3	2	-5	-3	6	.
O=C(c1ccncc1)N1CCC(Oc2cccnc2)CC1	0	.	.	.	6	.
Cn1cccc1C(=O)N1CCN(S(=O)(=O)c2ccc(C(C)(C)C)cc2)CC1	3	.	.	.	-8	.
COc1ccc(/C=C(/NC(=O)c2ccc(Br)o2)C(=O)Nc2cccc(C(=O)O)c2)cc1	9	5.7*	-6	1	13	4
Nc1nc2nccc(-c3ccco3)n2n1	0	6.1*	-5	0	1	3
COc1cccc(/C=N/NC(=O)c2cc3c(OC)cccc3[nH]2)c1O	9	1	-3	-2	-4	.
COc1cccc(/C=N/NC(=O)c2cc3c(OC)cccc3[nH]2)c1OC	2	5.3*	-4	-2	-13	3

Screening results as filed in PubChem BioAssay.
